In PubChem BioAssay (NCATS):
Results filed as inconclusive are left out. Where a call stands in place of a potency, no number is given. A number with no mark means an inactive call. Activity calls are given as the source filed them. The call rests on the fitted dose curve; in most records, active means well fitted cell-killing curve with a large enough effect; inconclusive means small, poorly fitted or top-dose-only effect, or effect the other way; inactive means flat fitted curve, though single readings scatter.

system: HeLa; test: Primary qHTS to identify gynecologic anti-cancer compounds using libraries of approved drugs and bioactive compounds (AID 1345084); details: Gynecologic cancer cell panel viability, ATPlite luminescence, 48 h; series mostly up to 57.5 µM; further: nearly all actives have a fitted effect of over 55% in size
Summary of the method: (§1)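 Five-concentration response, 48 h; readout is ATP-driven luciferase luminescence.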

Q: How did the Potency turn out when `CC1CC(=O)[C@]2(O)C(C(=O)OCCc3ccc(O)c(O)c3)=CO[C@@H](O[C@@H]3O[C@H](CO)[C@@H](O)[C@H](O)[C@H]3O)[C@H]12` (stereo partly drawn) was run?
A: inactive

Q: For `COc1cc(O)cc2c1C(=O)OC(C)CCCCCCC2` (stereo not drawn), which Potency is on record?
A: inactive

Q: `C=C(C)[C@H]1CC[C@]2(C(=O)O)CC[C@]3(C)C(CCC4[C@@]5(C)CCC(=O)C(C)(C)C5CC[C@]43C)C12` (stereo partly drawn) was tested. Which Potency did it give?
A: inactive

Q: How did the Potency turn out when `OCC1OC(Oc2cc(O)cc(/C=C/c3ccc(OC4OC(CO)C(O)C(O)C4O)cc3O)c2)C(O)C(O)C1O` (stereo not drawn) was run?
A: inactive

Q: For `CC(C)[C@](O)(c1ccc2cc(OC(F)F)c(OC(F)F)cc2c1)c1cn[nH]n1`, which Potency is on record?
A: inactive

Q: Which activity change, negative = cytotoxicity does the source give for `C/C=C1/[C@H](O[C@@H]2O[C@H](CO)[C@@H](O)[C@H](O)[C@H]2O)OC=C(C(=O)OC)[C@H]1CC(=O)OCCc1ccc(OC(=O)C[C@@H]2C(C(=O)OC)=CO[C@@H](O[C@@H]3O[C@H](CO)[C@@H](O)[C@H](O)[C@H]3O)/C2=C/C)cc1` here?
A: 18.2% [at 11.6 µM]

Q: How did the Potency turn out when `C/C(=C/CO)CC[C@H]1[C@]2(C)C[C@H](O)CC(C)(C)[C@H]2CC[C@]1(C)O` was run?
A: inactive

Q: `C[C@@H]1O[C@@H](O[C@@H]2\C=C/C=C\C=C/C=C\C[C@H](C)OC(=O)/C=C\[C@H]3O[C@@H]3C[C@H](O)C[C@]3(O)C[C@@H](O)[C@@H](C(=O)O)[C@H](C2)O3)[C@H](O)[C@H](N)[C@@H]1O` was tested. Which Potency did it give?
A: inactive

Q: How did the Potency turn out when `COc1cc(C)c(C(=O)O[C@@H]2[C@H](O)[C@@H](CO)O[C@H]2n2ccc(=O)[nH]c2=O)c(OC)c1` was run?
A: inactive

Q: Which Potency does the source give for `C=C(CCO)C(=O)OCC1OCC(OC(=O)C(=C)CCO[C@@H]2O[C@H](CO)[C@@H](O)[C@H](O)[C@H]2O)C(O)C1O` (stereo partly drawn) here?
A: inactive

Q: `COc1ccc(/C=C/C(=O)N2CCCC2)cc1` was tested. Which Potency did it give?
A: inactive

Q: `C[C@@H]1O[C@@H](OC[C@H]2O[C@@H](OCc3ccccc3)[C@H](O)[C@@H](O)[C@@H]2O)[C@H](O)[C@H](O)[C@H]1O` was tested. Which Potency did it give?
A: inactive

Q: For `CC(=O)O[C@@H]1C=C2[C@H](CC[C@@]3(C)[C@@]2(O)CC[C@H]2Cc4c([nH]c5ccccc45)[C@@]23C)O[C@@H]1C(C)(C)O`, which Potency is on record?
A: inactive

Q: With `Cc1cc(Cn2cnc3c2CC(C(=O)O)N(C(=O)C(c2ccccc2)c2ccccc2)C3)ccc1N(C)C` (stereo not drawn) as the compound, how does the Potency read?
A: inactive

system: Hek293T; test: as above; details: Gynecologic cancer cell panel viability, ATPlite luminescence, 48 h, control line for the selectivity index; series mostly up to 57.5 µM
Summary of the method: as §1

Q: With `COc1cccc(Cn2ncc3c4sc(S(C)=O)cc4n(C)c3c2=O)c1` (stereo not drawn) as the compound, how does the Potency read?
A: inactive

Q: For `CC(C)CC(=O)O[C@@H]1O[C@H](CO)[C@@H](O[C@H]2O[C@H](C)[C@@H](N[C@H]3C=C(CO)[C@@H](O[C@H]4O[C@H](CO)[C@@H](O[C@H]5O[C@H](CO)[C@@H](O[C@H]6O[C@H](CO)[C@@H](O)[C@H](O)[C@H]6O)[C@H](O)[C@H]5O)[C@H](O)[C@H]4O)[C@H](O)[C@H]3O)[C@H](O)[C@H]2O)[C@H](O)[C@H]1O`, which activity change, negative = cytotoxicity is on record?
A: 4.85% [at 11.6 µM]

Q: With `COc1ccc(C2COc3cc(O)ccc3C2)c(O)c1OC` (stereo not drawn) as the compound, how does the Potency read?
A: inactive

Q: Which Potency does the source give for `CCN1CCN(C(=O)N[C@@H](C(=O)N[C@@H]2C(=O)N3[C@@H]2SC(C)(C)[C@@H]3C(=O)O)c2ccccc2)C(=O)C1=O` here?
A: inactive

Q: Which Potency does the source give for `COc1ccc(/C=C/C(N)=O)cc1OC` here?
A: inactive

Q: For `N[C@@H](CC(=O)Nc1ccc(Oc2cc(F)c(F)cc2Br)cc1)C(=O)O`, which Potency is on record?
A: inactive

Q: With `COc1cc(O)cc2c1C(=O)OC(C)C2` (stereo not drawn) as the compound, how does the Potency read?
A: inactive

Q: `COc1cc(/C=C/C(=O)O[C@@H]2C[C@](O)(C(=O)O)C[C@@H](O)[C@H]2O)ccc1O` was tested. Which Potency did it give?
A: inactive

Q: With `Cc1cn(C[C@H](N)C(=O)O)c(=O)n(Cc2ccsc2C(=O)O)c1=O` as the compound, how does the Potency read?
A: inactive

Q: With `CC(O)C1CCC2C3CCC4CC(OC5OC(C(=O)O)C(O)C(O)C5O)CCC4(C)C3CCC12C` (stereo not drawn) as the compound, how does the Potency read?
A: inactive

Q: For `C/C=C1/[C@H](O[C@@H]2O[C@H](CO)[C@@H](O)[C@H](O)[C@H]2O)OC=C2C(=O)O[C@@H]3C[C@@H](C(C)CO)[C@H](COC(=O)C[C@H]21)[C@H]3C` (stereo partly drawn), which Potency is on record?
A: inactive

Q: How did the Potency turn out when `COc1ccc(NC(=O)c2ccc(-c3ccc(C(N)=O)cc3C)cc2)cc1N1CCN(C)CC1` was run?
A: inactive

Q: How did the Potency turn out when `Cc1cccc(-c2nn3c(c2-c2ccnc4ccc(C(N)=O)cc24)CCC3)n1` was run?
A: inactive

Q: Which activity change, negative = cytotoxicity does the source give for `CC1(C)CC[C@]2(C(=O)OC3OC(CO)C(O)C(O)C3O)CC[C@]3(C)C(=CCC4[C@@]5(C)C[C@@H](O)[C@H](OC6OC(C(=O)O)C(O)C(O)C6O)C(C)(C)C5CC[C@]43C)[C@@H]2C1` (stereo partly drawn) here?
A: -2.17% [at 11.6 µM]

Q: Which Potency does the source give for `O=C(NCC(=O)N1CCCC1)Nc1ccc2ccccc2c1` here?
A: inactive

Q: With `O=C(c1c2ccccc2cc2ccccc12)N1CCC(N2CCC[C@@H](C(=O)N3CCOCC3)C2)CC1` as the compound, how does the Potency read?
A: inactive

Q: Which Potency does the source give for `CC(C)c1ccc2c(c1)C(O)CC1C(C)(CO)CCCC21C` (stereo not drawn) here?
A: inactive

Q: `C=CCc1cc(OC)c(OC(C)C(O)c2ccc(O)c(OC)c2)c(OC)c1` (stereo not drawn) was tested. Which Potency did it give?
A: inactive

Q: With `COc1cc(O)cc(O[C@@H]2O[C@H](CO)[C@@H](O[C@@H]3OC[C@](O)(CO)[C@H]3O)[C@H](O)[C@H]2O)c1OC` as the compound, how does the Potency read?
A: inactive

Q: How did the Potency turn out when `CC1(C)COC(=O)[C@@H]1O[C@@H]1O[C@H](CO)[C@@H](O)[C@H](O)[C@H]1O` was run?
A: inactive

Q: With `C[C@@H]1O[C@@H](O[C@H]2[C@@H]3C=CO[C@@H](O[C@@H]4O[C@H](CO)[C@@H](O)[C@H](O)[C@H]4O)[C@@H]3[C@@]3(CO)O[C@@H]23)[C@H](O)[C@H](O)[C@H]1OC(=O)/C=C/c1ccc(O)cc1` as the compound, how does the Potency read?
A: inactive

Q: How did the Potency turn out when `Cc1c(NC(=O)N2CCOCC2)ccc2c1c1ccccc1n2C(C)C` was run?
A: inactive

Q: `COC(=O)C1=COC(OC2OC(CO)C(O)C(O)C2O)C2C(COC(=O)/C=C/c3ccc(O)c(O)c3)C(O)C(O)C12` (stereo not drawn) was tested. Which Potency did it give?
A: inactive

Q: With `O=C(OC[C@H]1O[C@H](O[C@]2(CO)O[C@H](CO)[C@@H](O)[C@@H]2O)[C@H](O)[C@@H](O)[C@@H]1O)c1ccc(O)cc1` as the compound, how does the Potency read?
A: inactive

Q: How did the Potency turn out when `C=CC(C)(O)C1CC2C3(C)CCCC(C)(C)C3C(O)C(O)C2(C)O1` (stereo not drawn) was run?
A: inactive

Q: For `CC1CC(=O)[C@]2(O)C(C(=O)OCCc3ccc(O)c(O)c3)=CO[C@@H](O[C@@H]3O[C@H](CO)[C@@H](O)[C@H](O)[C@H]3O)[C@H]12` (stereo partly drawn), which Potency is on record?
A: inactive

Q: `COc1cc(O)cc2c1C(=O)OC(C)CCCCCCC2` (stereo not drawn) was tested. Which Potency did it give?
A: inactive

Q: With `C=C(C)[C@H]1CC[C@]2(C(=O)O)CC[C@]3(C)C(CCC4[C@@]5(C)CCC(=O)C(C)(C)C5CC[C@]43C)C12` (stereo partly drawn) as the compound, how does the Potency read?
A: inactive

Q: `OCC1OC(Oc2cc(O)cc(/C=C/c3ccc(OC4OC(CO)C(O)C(O)C4O)cc3O)c2)C(O)C(O)C1O` (stereo not drawn) was tested. Which Potency did it give?
A: inactive

Q: How did the Potency turn out when `CC(C)[C@](O)(c1ccc2cc(OC(F)F)c(OC(F)F)cc2c1)c1cn[nH]n1` was run?
A: inactive

Q: `C/C=C1/[C@H](O[C@@H]2O[C@H](CO)[C@@H](O)[C@H](O)[C@H]2O)OC=C(C(=O)OC)[C@H]1CC(=O)OCCc1ccc(OC(=O)C[C@@H]2C(C(=O)OC)=CO[C@@H](O[C@@H]3O[C@H](CO)[C@@H](O)[C@H](O)[C@H]3O)/C2=C/C)cc1` was tested. Which activity change, negative = cytotoxicity did it give?
A: 5.22% [at 11.6 µM]

Q: Which Potency does the source give for `C/C(=C/CO)CC[C@H]1[C@]2(C)C[C@H](O)CC(C)(C)[C@H]2CC[C@]1(C)O` here?
A: inactive

Q: How did the Potency turn out when `C[C@@H]1O[C@@H](O[C@@H]2\C=C/C=C\C=C/C=C\C[C@H](C)OC(=O)/C=C\[C@H]3O[C@@H]3C[C@H](O)C[C@]3(O)C[C@@H](O)[C@@H](C(=O)O)[C@H](C2)O3)[C@H](O)[C@H](N)[C@@H]1O` was run?
A: inactive

Q: For `COc1cc(C)c(C(=O)O[C@@H]2[C@H](O)[C@@H](CO)O[C@H]2n2ccc(=O)[nH]c2=O)c(OC)c1`, which Potency is on record?
A: inactive

Q: Which Potency does the source give for `C=C(CCO)C(=O)OCC1OCC(OC(=O)C(=C)CCO[C@@H]2O[C@H](CO)[C@@H](O)[C@H](O)[C@H]2O)C(O)C1O` (stereo partly drawn) here?
A: inactive

Q: For `COc1ccc(/C=C/C(=O)N2CCCC2)cc1`, which Potency is on record?
A: inactive

Q: `C[C@@H]1O[C@@H](OC[C@H]2O[C@@H](OCc3ccccc3)[C@H](O)[C@@H](O)[C@@H]2O)[C@H](O)[C@H](O)[C@H]1O` was tested. Which Potency did it give?
A: inactive

Q: For `CC(=O)O[C@@H]1C=C2[C@H](CC[C@@]3(C)[C@@]2(O)CC[C@H]2Cc4c([nH]c5ccccc45)[C@@]23C)O[C@@H]1C(C)(C)O`, which Potency is on record?
A: inactive

Q: With `Cc1cc(Cn2cnc3c2CC(C(=O)O)N(C(=O)C(c2ccccc2)c2ccccc2)C3)ccc1N(C)C` (stereo not drawn) as the compound, how does the Potency read?
A: inactive
